PostGolgi ctrl – yeast control strain growth, post-Golgi counter-screen. efflux-deficient yeast background strain, growth absorbance A615, 16 h. inhibition, % at 10 µM. actives 5% (n = 98,000)
PostGolgi yeast – growth inhibition of a yeast mutant, post-Golgi transport screen. inhibition, % at 10 µM. AID 739. post-Golgi transport phenotypic cell assay. actives 0.9% (n = 98,000);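 also: yeast cells grown in 1536-well plates; yeast grown about 18 h at 30C before absorbance read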
CYP2C9 act – activators of human CYP2C9. activation factor at 5 µM. recombinant CYP2C9, luciferin-H conversion, luminescence; stronger effect = higher value; factor 1 = untreated enzyme, 0 = blocked. actives 1.4% (n = 96,000). P11712;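 active = activation factor of 2 or more for CYP2C9 at a 5 µM dose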
CYP2C19 act – increases human CYP2C19 enzyme activity | P33261 | recombinant CYP2C19, luciferin-H EGE luminescence; stronger effect = higher value; 0 = fully inhibited enzyme, 1 = untreated enzyme | activation factor at 5 µM | 96,000 tested, under 10 active | AID 1025;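 active = activation factor of at least 2 at 5 µM in the primary screen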
Target sequence (P33261 whole entry, looked up): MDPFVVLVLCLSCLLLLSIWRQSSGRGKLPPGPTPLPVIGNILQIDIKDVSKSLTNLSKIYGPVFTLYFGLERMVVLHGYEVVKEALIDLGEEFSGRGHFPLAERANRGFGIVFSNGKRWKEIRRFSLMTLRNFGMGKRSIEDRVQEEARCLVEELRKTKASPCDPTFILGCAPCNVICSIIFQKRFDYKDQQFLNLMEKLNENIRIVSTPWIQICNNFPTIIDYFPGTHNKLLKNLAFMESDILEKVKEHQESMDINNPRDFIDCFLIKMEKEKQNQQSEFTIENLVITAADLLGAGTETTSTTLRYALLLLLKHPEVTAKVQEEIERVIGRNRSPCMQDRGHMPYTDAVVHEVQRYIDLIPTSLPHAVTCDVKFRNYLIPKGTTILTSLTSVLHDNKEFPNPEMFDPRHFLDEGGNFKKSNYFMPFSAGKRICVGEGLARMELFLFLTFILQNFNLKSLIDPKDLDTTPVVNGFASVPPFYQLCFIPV
CYP2C9 inhib – blocks human cytochrome P450 2C9. CYP2C9 Supersomes, luciferin-H conversion, luminescence. inhibition, % at 5 µM. actives 20% (n = 96,000);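 active = blocking of liver enzyme CYP2C9 beyond about 50% at 5 µM, limit read from the data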
CYP2C19 inh – blocks human cytochrome P450 2C19; actives 21% (n = 96,000); P33261; inhibition, % at 5 µM; AID 778; CYP2C19 Supersomes, luciferin-H EGE luminescence, 30 min;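 active = CYP2C19 inhibition above a set limit at 5 µM in the primary screen, cut at about 50% in these data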
Of the large screens only hits and unclear results are named; the others gave an inactive call. Only some compounds are listed: those with a hit (about 32% of all), similar ones and a draw of the others. Rule as the data show it, unless noted: active = inhibition above about 30%; inactive = the rest.

O=c1c(Cc2ccccc2)c(O)nc2n1CCS2	none
CCCS(=O)(=O)N1CCCC(C(=O)NCCCN2CCN(c3cccc(Cl)c3)CC2)C1 (stereo not given)	none
CCCC1=Nc2cc(C(=O)NCCCOCC)ccc2Sc2ccccc21	none
Cc1ccc(C)c2[nH]c(=O)c(CCNC(=O)c3cc4ccccc4o3)cc12	CYP2C9 inhib 52
Nc1cc(=O)[nH]n1C1CCN(c2ccccc2)CC1	none
O=C(O)CCc1ccc(-c2cccs2)n1-c1ccc(C(=O)O)cc1	CYP2C9 act 2
CCOc1ccccc1NC(=O)C1CC(=O)n2ncnc2N1 (stereo not given)	none
Cc1ccc(-c2nc(NC(=O)c3nn(C)cc3[N+](=O)[O-])sc2C)cc1	none
O=C1C2C3C=CC(C3)C2C(=O)N1c1n[nH]c(CCc2ccccc2)n1 (stereo not given)	none
O=C(OC1CCCCC1=O)c1cc(=O)c2ccccc2o1 (stereo not given)	none
c1ccc(-c2cnc(CSc3nnc4ccccn34)o2)cc1	CYP2C19 inh 70
O=C(Nc1ccccc1F)c1ccc(-n2cncn2)nc1	CYP2C9 inhib 68.6, CYP2C19 inh 97.3
COc1ccc(NCc2nc3ccccc3n2CCOc2ccccc2)cc1	CYP2C9 inhib 78.7
CCOC(=O)Nc1ccc(S(=O)(=O)N2CCOCC2)cc1	none
CCOC(=O)C1CCN(C(=O)c2cc(OCC)c(OCC)c(OCC)c2)CC1	none
Cc1nccn1-c1ccc(C(F)(F)F)cc1NC=O	none
Cc1ccc(NC(=O)c2ccc(F)c(S(=O)(=O)N3CCOCC3)c2)cc1F	none
CCOC(=O)C(Cc1c[nH]c2ccccc12)NC(=O)CNC(C)=O (stereo not given)	none
N#Cc1c(SCC(=O)O)nc(N2CCCCC2)c2c1CCCC2	none
COC(=O)CSc1nc(N2CCOCC2)c2c(c1C#N)CC(C)(C)N(C)C2	CYP2C9 inhib 56
Cc1cc(NS(=O)(=O)N(C)C)ccc1C(C)C	CYP2C9 inhib 77, CYP2C19 inh 90
Cc1nn(Cc2ccc(Cl)cc2Cl)c(Cl)c1/C=C/C(=O)OCC(=O)NCC(F)(F)F	none
CCN(CCNS(=O)(=O)c1ccc2c(c1)oc(=O)n2C)c1ccccc1	CYP2C19 inh 65
COC(=O)C1=C(C)NC2=C(C(=O)CC(C)(C)C2)C1c1cccc(C)n1 (stereo not given)	none
COC(=O)c1c(NC(=O)CN2CCN(C(=O)c3ccco3)CC2)c2cc(C)ccc2n1C	none
Cc1ccc(C)c(CSc2nnc(-c3cccs3)n2Cc2ccco2)c1	PostGolgi ctrl 35.2, CYP2C19 inh 51.7
Cc1ccc(-c2cc(C(F)F)n3ncc(C(=O)N4CCN(c5cccc(C)c5C)CC4)c3n2)cc1	CYP2C9 inhib 68
CCCCC(=O)NCCc1ccc(OC)cc1	CYP2C19 inh 57
COc1ccc(CC(=O)Nc2nnc(C)s2)cc1	none
COC(=O)c1c(C)[nH]c(C(=O)COC(=O)Cc2ccc3c(c2)OCCO3)c1C	CYP2C9 inhib 81.2
COc1ccc(C(NC(C)=O)c2ccc3cccnc3c2O)c(OC)c1 (stereo not given)	CYP2C19 inh 58 (no result: PostGolgi ctrl, PostGolgi yeast)
Cc1c(Cl)ccc2c1NC(=O)[C@]21[C@@H]2C(=O)N(Cc3ccccc3)C(=O)[C@@H]2[C@@H]2CCCN21	CYP2C9 inhib 73.0, CYP2C19 inh 65.5
Cc1cc(N2CCN(C/C=C/c3ccccc3)CC2)n2ncnc2n1	CYP2C9 inhib 51.7
Cc1ccc(NC(=S)NC(NC(=O)c2ccco2)C(Cl)(Cl)Cl)cc1 (stereo not given)	CYP2C9 inhib 92
Cc1cc(C(=O)Nc2cccc(C(=O)O)c2)c(C)o1	none
Cc1ccc(C(=O)NNC(=S)Nc2cccc3ccccc23)s1	CYP2C9 inhib 65.2
CCOc1ccc(S(=O)(=O)NCc2cccs2)cc1	none
O=C(COc1cccc2ccccc12)NNC(=O)Nc1ccccc1	CYP2C9 act 2, CYP2C19 inh 53
O=C(NCCN1CCN(c2ccccc2)CC1)C1CCN(S(=O)(=O)c2cccc3nonc23)CC1	CYP2C19 inh 52.2
O=C(NC1CCCc2ccccc21)C1CCN(S(=O)(=O)c2cccc3nsnc23)CC1 (stereo not given)	none
Cc1cccc(-n2c(C)nc3c(cnn3-c3ccc(F)cc3)c2=O)c1	PostGolgi ctrl 33
O=C(Nc1cc(Cl)cc(Cl)c1)C(NCCO)c1ccccc1 (stereo not given)	none
COc1ccccc1OCC(=O)Nc1ccc(O)cc1C(=O)O	none
Cc1cccc2cc3c(NC(=O)C(C)C)nn(C)c3nc12	none
O=C(CSc1n[nH]c(=O)[nH]c1=O)c1ccccc1	none
Cc1ccc(C)c(-n2c(SCC(=O)NCC3CCCO3)nnc2-c2ccoc2C)c1 (stereo not given)	none
CCn1c(SCC(=O)N(C(C)C)C(C)C)nnc1-c1cc2ccccc2cc1O	PostGolgi ctrl 46.1, CYP2C9 inhib 56.6, CYP2C19 inh 64.6
CCCc1nc2ccccc2c(=O)n1N	none
Cc1cccc(C)c1NC(=O)CSc1nnc(-c2ccoc2C)n1CCc1ccccc1	CYP2C9 inhib 68, CYP2C19 inh 70
O=C1CSC(c2cn(-c3ccccc3)nc2-c2ccc3c(c2)OCCO3)N1CCN1CCOCC1 (stereo not given)	CYP2C9 inhib 77.9, CYP2C19 inh 80.7
COC(=O)c1c(C)n(-c2ccc(C)cc2)c2ccc(O)cc12	PostGolgi ctrl 47.2, CYP2C19 inh 53.0
O=C(C1CC1c1ccccc1)N1CCN(c2cccc(Cl)c2)CC1 (stereo not given)	CYP2C19 inh 60
Cc1ccccc1OCCCC(=O)Nc1nccs1	CYP2C19 inh 80
CS(=O)(=O)N(CC(=O)NCc1ccncc1)Cc1ccc(Cl)cc1	CYP2C9 inhib 93.7, CYP2C19 inh 99.1
COCCn1c(SCC(=O)Nc2ncc(C)s2)nc2sc3c(c2c1=O)CCC3	CYP2C9 inhib 51.9
Cc1[nH]c2ccc(CNS(=O)(=O)c3ccc(S(=O)(=O)N4CCOCC4)cc3)cc2c1C	CYP2C9 inhib 71, CYP2C19 inh 64
O=S1(=O)CCN2C(=N1)Sc1c2ccc2c1CCCC2	CYP2C19 inh 70
CN(C)c1ccc(-c2nn3c(-c4ccccc4Cl)nnc3s2)cc1	none
CCOC(=O)Cc1c(C)nc2c(-c3ccc(OC)cc3)c(C)nn2c1C	none
CC(C)Cc1nnc(NC(=O)CSc2nc(=O)cc(N)n2-c2ccccc2)s1	none
O=C(NCc1cccnc1)C1c2ccccc2C(=O)N1Cc1ccccc1 (stereo not given)	CYP2C19 inh 63.2
c1ccc(-c2nnc(CSc3nc4ccccc4[nH]3)o2)cc1	CYP2C9 inhib 67, CYP2C19 inh 90
Cc1nn(CC(=O)NCc2ccc(OC(C)C)cc2)c(=O)c2cc3occc3n12	none
Cc1nc(SCC(=O)N(C)C2CCCCC2)[nH]c(=O)c1Cc1ccccc1	CYP2C9 inhib 69.0, CYP2C19 inh 59.8
